# Reference: PMC7862700, “An all-to-all approach to the identification of sequence-specific readers for epigenetic DNA modifications on cytosine”
# Assays:
# Test in all cases: DAPPL (digital affinity profiling via proximity ligation, sequencing); 10 mM Tris-HCl pH 7.5, 50 mM NaCl, 1 mM DTT, 4% glycerol, room temperature, 30 min; GST-TFs on glutathione beads, 16-mer random dsDNA library, 0.1% formaldehyde crosslink after washing; high values mean tight binding
# FEV = target: T1, FEV (Homo sapiens, UniProt Q99581 1-238); details: protein: recombinant; tags: N-terminal GST; dsDNA, one strand shown
# T1 sequence: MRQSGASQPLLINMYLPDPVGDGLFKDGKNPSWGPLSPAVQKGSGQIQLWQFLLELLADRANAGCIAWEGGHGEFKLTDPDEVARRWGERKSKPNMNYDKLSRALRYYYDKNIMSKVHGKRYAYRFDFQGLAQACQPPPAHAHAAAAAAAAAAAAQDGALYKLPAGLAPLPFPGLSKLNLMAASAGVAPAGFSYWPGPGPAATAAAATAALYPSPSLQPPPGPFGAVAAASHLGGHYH
# Method in brief: (§1)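 The binding signal reported is, for every hexamer, its read frequency for a factor over its read frequency for the tag-only sample. Reads came from pools of yeast-expressed, GST-fused human transcription factors on glutathione beads, barcoded with DNA and mixed with that sample, which were incubated with 200 nmole of a random double-stranded 16-mer DNA library in Tris/NaCl/DTT/glycerol buffer at room temperature for 30 min. After washing, the pools were crosslinked with 0.1% formaldehyde, proximity-ligated with BsaI/T4 ligase for 1 h at 37 °C, PCR-amplified and sequenced on an Illumina NextSeq500.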
# ETV5 = ETV5 (Homo sapiens, UniProt P41161 1-510); details: protein: recombinant; tags: N-terminal GST; dsDNA, one strand shown
# Method in brief: as §1
# HSF1 = HSF1 (Homo sapiens, UniProt Q00613 1-529); details: protein: recombinant; tags: N-terminal GST; chain copies: 3; dsDNA, one strand shown
# Method in brief: as §1
# SPIC = target: T2, SPIC (Homo sapiens, UniProt Q8N5J4 1-248); details: protein: recombinant; tags: N-terminal GST; dsDNA, one strand shown
# T2 sequence: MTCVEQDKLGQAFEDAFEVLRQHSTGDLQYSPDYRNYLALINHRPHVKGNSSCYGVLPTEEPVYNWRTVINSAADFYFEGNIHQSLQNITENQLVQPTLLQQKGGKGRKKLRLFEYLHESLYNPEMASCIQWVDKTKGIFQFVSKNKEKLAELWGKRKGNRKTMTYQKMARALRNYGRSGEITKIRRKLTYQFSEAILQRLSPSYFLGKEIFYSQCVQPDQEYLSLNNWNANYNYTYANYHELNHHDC
# Method in brief: as §1
# ELF4 = ELF4 (Homo sapiens, UniProt Q99607 1-663); details: protein: recombinant; tags: N-terminal GST; dsDNA, one strand shown
# Method in brief: as §1
# ELK4 = target: T3, ELK4 (Homo sapiens, UniProt P28324-2 1-405); details: protein: recombinant; tags: N-terminal GST; dsDNA, one strand shown
# T3 sequence: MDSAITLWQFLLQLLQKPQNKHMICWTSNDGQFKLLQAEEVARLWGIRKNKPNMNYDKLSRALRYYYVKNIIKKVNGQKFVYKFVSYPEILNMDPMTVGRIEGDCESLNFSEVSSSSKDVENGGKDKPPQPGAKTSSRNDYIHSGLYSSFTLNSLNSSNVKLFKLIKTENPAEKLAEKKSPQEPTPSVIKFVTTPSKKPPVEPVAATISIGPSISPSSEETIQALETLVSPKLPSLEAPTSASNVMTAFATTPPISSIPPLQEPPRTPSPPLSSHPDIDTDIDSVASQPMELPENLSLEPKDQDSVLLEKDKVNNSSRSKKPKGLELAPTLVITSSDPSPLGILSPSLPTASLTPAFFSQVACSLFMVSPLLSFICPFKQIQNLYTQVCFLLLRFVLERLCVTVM
# Method in brief: as §1
# ETV2 = target: T4, ETV2 (Homo sapiens, UniProt O00321 1-342); details: protein: recombinant; tags: N-terminal GST; dsDNA, one strand shown
# T4 sequence: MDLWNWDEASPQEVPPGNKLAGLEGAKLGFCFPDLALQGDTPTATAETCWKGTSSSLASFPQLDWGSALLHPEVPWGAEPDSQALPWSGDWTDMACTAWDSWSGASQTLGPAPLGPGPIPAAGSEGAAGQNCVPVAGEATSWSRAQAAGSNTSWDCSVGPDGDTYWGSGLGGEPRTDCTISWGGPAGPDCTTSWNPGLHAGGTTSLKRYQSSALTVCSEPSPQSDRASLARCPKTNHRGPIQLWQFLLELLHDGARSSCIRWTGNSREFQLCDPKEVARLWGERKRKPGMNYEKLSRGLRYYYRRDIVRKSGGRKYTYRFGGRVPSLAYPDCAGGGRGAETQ
# Method in brief: as §1
# ELF3 = target: T5, ELF3 (Homo sapiens, UniProt P78545 1-371); details: protein: recombinant; tags: N-terminal GST; dsDNA, one strand shown
# T5 sequence: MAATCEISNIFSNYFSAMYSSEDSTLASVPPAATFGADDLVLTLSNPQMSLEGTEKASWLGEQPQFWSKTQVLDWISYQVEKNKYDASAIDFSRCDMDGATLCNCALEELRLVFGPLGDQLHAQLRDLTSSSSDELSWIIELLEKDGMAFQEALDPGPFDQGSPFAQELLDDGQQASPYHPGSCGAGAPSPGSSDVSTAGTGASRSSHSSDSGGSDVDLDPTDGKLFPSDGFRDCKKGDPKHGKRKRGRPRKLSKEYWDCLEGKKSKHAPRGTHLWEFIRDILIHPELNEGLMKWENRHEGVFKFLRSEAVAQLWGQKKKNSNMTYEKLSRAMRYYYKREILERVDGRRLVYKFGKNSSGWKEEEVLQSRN
# Method in brief: as §1
# CRX = CRX (Homo sapiens, UniProt O43186 1-299); details: protein: recombinant; tags: N-terminal GST; dsDNA, one strand shown
# Method in brief: as §1
# ETV1 = ETV1 (Homo sapiens, UniProt P50549 1-477); details: protein: recombinant; tags: N-terminal GST; dsDNA, one strand shown
# Method in brief: as §1
# ERF = target: T6, ERF (Homo sapiens, UniProt P50548 1-548); details: protein: recombinant; tags: N-terminal GST; dsDNA, one strand shown
# T6 sequence: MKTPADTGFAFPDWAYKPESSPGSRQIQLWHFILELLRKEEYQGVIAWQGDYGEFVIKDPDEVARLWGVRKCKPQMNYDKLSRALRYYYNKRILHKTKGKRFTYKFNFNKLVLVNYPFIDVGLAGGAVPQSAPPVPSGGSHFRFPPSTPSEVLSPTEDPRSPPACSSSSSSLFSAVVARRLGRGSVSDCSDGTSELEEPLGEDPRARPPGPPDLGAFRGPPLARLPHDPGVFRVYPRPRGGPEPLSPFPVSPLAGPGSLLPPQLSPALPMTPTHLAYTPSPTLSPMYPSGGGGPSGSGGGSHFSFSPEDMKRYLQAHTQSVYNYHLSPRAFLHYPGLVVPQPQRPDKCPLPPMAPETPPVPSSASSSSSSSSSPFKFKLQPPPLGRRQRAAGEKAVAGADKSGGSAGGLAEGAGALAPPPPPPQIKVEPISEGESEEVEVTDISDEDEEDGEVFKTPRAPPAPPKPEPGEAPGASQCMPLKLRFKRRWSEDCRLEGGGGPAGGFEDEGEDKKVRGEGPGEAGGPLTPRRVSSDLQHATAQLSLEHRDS
# Method in brief: as §1
# ETV3L = target: T7, ETV3L (Homo sapiens, UniProt Q6ZN32 1-361); details: protein: recombinant; tags: N-terminal GST; dsDNA, one strand shown
# T7 sequence: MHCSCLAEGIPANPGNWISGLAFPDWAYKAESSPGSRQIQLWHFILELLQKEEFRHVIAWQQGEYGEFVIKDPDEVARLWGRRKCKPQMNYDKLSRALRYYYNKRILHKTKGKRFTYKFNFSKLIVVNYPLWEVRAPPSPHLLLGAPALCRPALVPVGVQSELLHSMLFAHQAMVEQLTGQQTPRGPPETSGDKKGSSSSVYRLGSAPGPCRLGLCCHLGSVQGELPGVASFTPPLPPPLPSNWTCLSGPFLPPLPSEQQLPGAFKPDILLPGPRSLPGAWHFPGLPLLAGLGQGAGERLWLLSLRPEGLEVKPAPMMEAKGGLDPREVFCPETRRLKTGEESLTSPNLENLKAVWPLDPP
# Method in brief: as §1
# ETS2 = target: T8, ETS2 (Homo sapiens, UniProt P15036 1-469); details: protein: recombinant; tags: N-terminal GST; dsDNA, one strand shown
# T8 sequence: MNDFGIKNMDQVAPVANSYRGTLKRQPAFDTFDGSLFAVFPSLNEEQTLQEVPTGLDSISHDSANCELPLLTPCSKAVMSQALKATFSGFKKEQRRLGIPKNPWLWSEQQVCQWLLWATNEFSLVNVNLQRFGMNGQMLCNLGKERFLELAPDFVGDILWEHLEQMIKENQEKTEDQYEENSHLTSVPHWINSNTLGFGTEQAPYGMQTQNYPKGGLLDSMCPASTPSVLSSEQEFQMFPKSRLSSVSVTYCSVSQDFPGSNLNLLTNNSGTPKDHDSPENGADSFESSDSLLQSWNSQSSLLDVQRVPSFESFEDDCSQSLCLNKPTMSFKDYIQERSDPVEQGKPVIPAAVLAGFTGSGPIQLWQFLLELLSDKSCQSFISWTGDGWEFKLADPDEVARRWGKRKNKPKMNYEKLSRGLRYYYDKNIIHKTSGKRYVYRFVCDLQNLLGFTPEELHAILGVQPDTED
# Method in brief: as §1
# SPDEF = target: T9, SPDEF (Homo sapiens, UniProt O95238 1-335); details: protein: recombinant; tags: N-terminal GST; dsDNA, one strand shown
# T9 sequence: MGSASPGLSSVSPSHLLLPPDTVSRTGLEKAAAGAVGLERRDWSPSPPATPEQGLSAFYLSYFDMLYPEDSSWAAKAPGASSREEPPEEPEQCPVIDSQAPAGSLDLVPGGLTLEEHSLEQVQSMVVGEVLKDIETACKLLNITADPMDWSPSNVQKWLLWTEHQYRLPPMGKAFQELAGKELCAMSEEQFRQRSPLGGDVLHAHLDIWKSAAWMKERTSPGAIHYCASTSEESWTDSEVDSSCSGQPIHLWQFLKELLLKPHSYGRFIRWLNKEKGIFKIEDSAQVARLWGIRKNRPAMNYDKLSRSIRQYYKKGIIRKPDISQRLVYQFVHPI
# Method in brief: as §1
# ETV7 = target: T10, ETV7 (Homo sapiens, UniProt Q9Y603 1-341); details: protein: recombinant; tags: N-terminal GST; dsDNA, one strand shown
# T10 sequence: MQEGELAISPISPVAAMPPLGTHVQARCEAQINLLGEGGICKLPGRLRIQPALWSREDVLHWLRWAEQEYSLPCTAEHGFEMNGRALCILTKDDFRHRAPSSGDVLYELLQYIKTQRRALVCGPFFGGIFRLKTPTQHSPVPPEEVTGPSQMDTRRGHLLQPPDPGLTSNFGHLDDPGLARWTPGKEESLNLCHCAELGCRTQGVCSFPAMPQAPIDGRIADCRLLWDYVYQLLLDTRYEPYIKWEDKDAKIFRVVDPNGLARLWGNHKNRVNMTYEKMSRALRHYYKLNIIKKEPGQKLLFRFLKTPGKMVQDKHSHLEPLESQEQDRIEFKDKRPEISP
# Method in brief: as §1
# ELF5 = target: T11, ELF5 (Homo sapiens, UniProt Q9UKW6-2 1-255); details: protein: recombinant; tags: N-terminal GST; dsDNA, one strand shown
# T11 sequence: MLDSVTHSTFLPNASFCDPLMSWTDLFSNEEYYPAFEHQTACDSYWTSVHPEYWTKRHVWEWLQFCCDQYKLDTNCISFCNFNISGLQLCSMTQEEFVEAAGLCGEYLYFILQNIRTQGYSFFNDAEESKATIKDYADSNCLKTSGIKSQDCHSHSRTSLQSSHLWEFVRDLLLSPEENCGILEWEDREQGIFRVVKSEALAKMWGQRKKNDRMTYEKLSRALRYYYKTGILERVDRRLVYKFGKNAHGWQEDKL
# Method in brief: as §1
# ETV3 = target: T12, ETV3 (Homo sapiens, UniProt P41162-2 1-143); details: protein: recombinant; tags: N-terminal GST; dsDNA, one strand shown
# T12 sequence: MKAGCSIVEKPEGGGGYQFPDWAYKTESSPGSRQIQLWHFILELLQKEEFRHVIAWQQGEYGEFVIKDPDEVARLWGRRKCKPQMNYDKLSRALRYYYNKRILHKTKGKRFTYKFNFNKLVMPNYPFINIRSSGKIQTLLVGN
# Method in brief: as §1
# ETV6 = ETV6 (Homo sapiens, UniProt P41212 1-452); details: protein: recombinant; tags: N-terminal GST; dsDNA, one strand shown
# Method in brief: as §1
# ETV6, sequence (P41212 whole entry): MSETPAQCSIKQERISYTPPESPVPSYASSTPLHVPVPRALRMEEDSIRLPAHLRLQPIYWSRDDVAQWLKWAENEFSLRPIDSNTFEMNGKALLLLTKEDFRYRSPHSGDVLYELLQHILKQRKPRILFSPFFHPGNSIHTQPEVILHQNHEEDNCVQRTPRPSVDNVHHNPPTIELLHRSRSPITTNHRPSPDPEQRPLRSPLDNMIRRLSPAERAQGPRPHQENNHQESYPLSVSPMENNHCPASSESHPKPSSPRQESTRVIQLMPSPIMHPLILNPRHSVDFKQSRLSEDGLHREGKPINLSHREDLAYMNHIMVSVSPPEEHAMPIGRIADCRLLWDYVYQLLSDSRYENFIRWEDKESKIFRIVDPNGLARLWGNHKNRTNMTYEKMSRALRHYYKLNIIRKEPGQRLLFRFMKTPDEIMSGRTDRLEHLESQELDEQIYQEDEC
# HSF1, sequence (Q00613 whole entry): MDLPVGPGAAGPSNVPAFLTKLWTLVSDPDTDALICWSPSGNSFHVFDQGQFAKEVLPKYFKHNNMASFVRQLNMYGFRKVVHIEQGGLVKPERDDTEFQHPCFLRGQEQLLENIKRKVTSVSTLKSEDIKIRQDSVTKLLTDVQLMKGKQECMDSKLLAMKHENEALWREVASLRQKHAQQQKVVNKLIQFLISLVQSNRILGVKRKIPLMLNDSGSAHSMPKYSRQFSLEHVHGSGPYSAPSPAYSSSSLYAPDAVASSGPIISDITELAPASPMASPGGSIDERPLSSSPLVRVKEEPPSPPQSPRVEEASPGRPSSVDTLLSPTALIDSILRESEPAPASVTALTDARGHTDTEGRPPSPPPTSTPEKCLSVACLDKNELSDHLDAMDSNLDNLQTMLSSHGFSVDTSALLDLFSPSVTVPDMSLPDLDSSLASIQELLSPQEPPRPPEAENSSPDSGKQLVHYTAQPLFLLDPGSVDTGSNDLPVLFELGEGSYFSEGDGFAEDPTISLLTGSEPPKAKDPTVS
# ELF4, sequence (Q99607 whole entry): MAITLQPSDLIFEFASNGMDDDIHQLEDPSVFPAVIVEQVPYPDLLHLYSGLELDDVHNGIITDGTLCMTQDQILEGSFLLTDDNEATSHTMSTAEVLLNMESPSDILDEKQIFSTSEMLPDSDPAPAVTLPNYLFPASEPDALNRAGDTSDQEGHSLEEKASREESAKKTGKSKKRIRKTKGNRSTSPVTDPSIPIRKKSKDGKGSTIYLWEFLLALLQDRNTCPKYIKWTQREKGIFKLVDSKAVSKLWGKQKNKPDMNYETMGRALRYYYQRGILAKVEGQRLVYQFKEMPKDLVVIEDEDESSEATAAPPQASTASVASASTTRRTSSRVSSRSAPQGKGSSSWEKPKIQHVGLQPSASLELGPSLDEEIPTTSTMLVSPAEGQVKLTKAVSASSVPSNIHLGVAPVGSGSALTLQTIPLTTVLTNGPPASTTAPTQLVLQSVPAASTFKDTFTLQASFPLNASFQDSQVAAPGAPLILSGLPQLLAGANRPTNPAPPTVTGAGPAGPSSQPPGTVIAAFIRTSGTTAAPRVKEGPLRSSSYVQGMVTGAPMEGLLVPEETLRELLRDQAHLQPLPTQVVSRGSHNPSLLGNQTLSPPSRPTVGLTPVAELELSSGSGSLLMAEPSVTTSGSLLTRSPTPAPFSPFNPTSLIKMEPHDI
# ETV5, sequence (P41161 whole entry): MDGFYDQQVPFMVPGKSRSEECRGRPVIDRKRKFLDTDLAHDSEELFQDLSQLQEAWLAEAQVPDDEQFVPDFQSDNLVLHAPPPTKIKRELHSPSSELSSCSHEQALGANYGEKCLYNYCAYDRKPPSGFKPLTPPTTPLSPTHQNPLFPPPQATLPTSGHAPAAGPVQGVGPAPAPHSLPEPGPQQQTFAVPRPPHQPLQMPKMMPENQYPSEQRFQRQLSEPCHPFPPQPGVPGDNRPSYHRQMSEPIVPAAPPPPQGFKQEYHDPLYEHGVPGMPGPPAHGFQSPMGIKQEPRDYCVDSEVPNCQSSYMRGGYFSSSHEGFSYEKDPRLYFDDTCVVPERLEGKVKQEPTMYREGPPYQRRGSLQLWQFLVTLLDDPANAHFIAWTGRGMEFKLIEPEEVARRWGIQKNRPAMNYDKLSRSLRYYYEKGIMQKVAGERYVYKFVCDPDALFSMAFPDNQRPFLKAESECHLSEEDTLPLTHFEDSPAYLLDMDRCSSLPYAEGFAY
# ETV1, sequence (P50549 whole entry): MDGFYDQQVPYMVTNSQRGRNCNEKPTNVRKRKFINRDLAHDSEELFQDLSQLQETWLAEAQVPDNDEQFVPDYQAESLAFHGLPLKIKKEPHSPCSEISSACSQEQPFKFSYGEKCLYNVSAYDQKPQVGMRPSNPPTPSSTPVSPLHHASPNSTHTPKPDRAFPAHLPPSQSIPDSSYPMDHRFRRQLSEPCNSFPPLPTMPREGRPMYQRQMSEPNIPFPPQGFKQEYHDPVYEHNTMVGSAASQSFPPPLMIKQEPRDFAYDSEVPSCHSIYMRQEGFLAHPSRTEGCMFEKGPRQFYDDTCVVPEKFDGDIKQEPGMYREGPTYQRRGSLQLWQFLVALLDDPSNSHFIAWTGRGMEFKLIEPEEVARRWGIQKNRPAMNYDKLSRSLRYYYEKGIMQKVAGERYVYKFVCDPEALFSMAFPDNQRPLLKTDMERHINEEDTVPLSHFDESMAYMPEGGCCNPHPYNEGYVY
# CRX, sequence (O43186 whole entry): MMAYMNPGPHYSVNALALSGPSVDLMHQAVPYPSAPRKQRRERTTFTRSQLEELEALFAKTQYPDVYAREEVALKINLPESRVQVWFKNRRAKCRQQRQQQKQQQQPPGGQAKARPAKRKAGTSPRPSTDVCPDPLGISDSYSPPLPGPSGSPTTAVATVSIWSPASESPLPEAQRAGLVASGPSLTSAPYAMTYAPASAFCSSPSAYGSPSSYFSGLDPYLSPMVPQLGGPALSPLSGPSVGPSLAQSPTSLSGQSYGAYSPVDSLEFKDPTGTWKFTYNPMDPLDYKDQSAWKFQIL
sequence,measurement,setting,value
CCGGAT,binding signal,FEV,"7.2 fold enrichment (6-mer frequency, TF over GST control)"
same,binding signal,ETV5,"3.55 fold enrichment (6-mer frequency, TF over GST control)"
same,binding signal,HSF1,"1.63 fold enrichment (6-mer frequency, TF over GST control)"
same,binding signal,SPIC,"2.66 fold enrichment (6-mer frequency, TF over GST control)"
same,binding signal,ELF4,"2.75 fold enrichment (6-mer frequency, TF over GST control)"
same,binding signal,ELK4,"2.74 fold enrichment (6-mer frequency, TF over GST control)"
same,binding signal,ETV2,"2.89 fold enrichment (6-mer frequency, TF over GST control)"
same,binding signal,ELF3,"3.19 fold enrichment (6-mer frequency, TF over GST control)"
same,binding signal,CRX,"2.03 fold enrichment (6-mer frequency, TF over GST control)"
same,binding signal,ETV1,"3.5 fold enrichment (6-mer frequency, TF over GST control)"
same,binding signal,ERF,"2.87 fold enrichment (6-mer frequency, TF over GST control)"
same,binding signal,ETV3L,"3.03 fold enrichment (6-mer frequency, TF over GST control)"
same,binding signal,ETS2,"3.38 fold enrichment (6-mer frequency, TF over GST control)"
same,binding signal,SPDEF,"6.71 fold enrichment (6-mer frequency, TF over GST control)"
same,binding signal,ETV7,"2.7 fold enrichment (6-mer frequency, TF over GST control)"
same,binding signal,ELF5,"3.7 fold enrichment (6-mer frequency, TF over GST control)"
same,binding signal,ETV3,"3.64 fold enrichment (6-mer frequency, TF over GST control)"
same,binding signal,ETV6,"3.06 fold enrichment (6-mer frequency, TF over GST control)"
